D3 ag: qHTS of D3 Dopamine Receptor Agonist: qHTS. D(3) dopamine receptor (Homo sapiens), P35462. D3R DiscoveRx beta-arrestin cells, luminescence, 90 min. max activation, %. actives 0.58% (n = 410,000). AID 652048, 2013; in the data active = max activation above about 30%
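Agonist-mode cell screen: cells plated at 1500/well and incubated overnight at 37 °C, then exposed to library compounds for 90 min at 37 °C. Detection reagent was added for 30–60 min at room temperature, and luminescence was read.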
TRPML1 blocker: qHTS for Inhibitors of the Human Mucolipin Transient Receptor Potential 1 (TRPML1) | Mucolipin-1 (Homo sapiens), Q9GZU1 | TRPML1-inducible cells, Ca2+ dye fluorescence, FDSS; stronger effect = lower value; inhibition of EC80 agonist-evoked calcium signal | activity change, negative = inhibition, % (test concentration not listed) | actives 0.02% (n = 390,000) | AID 624415, 2012; in the data active = activity change below about -50%; inconclusive = between about -30% and that limit;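 also: stimulus is agonist 54-4 at its EC80 concentration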
Target sequence (Q9GZU1 whole entry, looked up): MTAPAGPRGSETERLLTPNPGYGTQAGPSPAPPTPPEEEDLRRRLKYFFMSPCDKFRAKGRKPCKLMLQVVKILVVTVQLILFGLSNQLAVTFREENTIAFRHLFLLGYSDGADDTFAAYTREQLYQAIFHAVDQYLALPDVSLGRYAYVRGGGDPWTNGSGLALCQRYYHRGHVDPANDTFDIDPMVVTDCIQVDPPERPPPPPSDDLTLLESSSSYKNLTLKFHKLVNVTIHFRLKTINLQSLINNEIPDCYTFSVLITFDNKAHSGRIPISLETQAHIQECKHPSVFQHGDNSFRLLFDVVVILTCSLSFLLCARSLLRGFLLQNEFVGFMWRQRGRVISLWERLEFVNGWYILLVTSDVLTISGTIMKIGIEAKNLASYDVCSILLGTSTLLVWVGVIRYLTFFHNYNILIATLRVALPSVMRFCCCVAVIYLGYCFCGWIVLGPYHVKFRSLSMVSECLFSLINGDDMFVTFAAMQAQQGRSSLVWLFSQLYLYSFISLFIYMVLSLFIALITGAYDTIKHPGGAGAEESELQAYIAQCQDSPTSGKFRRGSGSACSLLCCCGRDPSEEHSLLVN
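Calcium fluorescence in TRPML1-DL cells induced overnight with Tet: a 110 s read after compound pin addition, then a 110 s antagonist read after challenge with 54-4 at 4 uM final (EC80).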
D3 antag: qHTS of D3 Dopamine Receptor Antagonist: qHTS; D3R cells, DiscoveRx beta-arrestin luminescence, antagonist mode; stronger effect = lower value; D(3) dopamine receptor (Homo sapiens), P35462; max response, negative = inhibition, %; actives 2.5% (n = 360,000); in the data active = max response below about -50%; inconclusive = no clear call, values can overlap the other calls
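Cells expressing the human receptor were seeded at 1500 cells/well, incubated overnight at 37 degrees C in 5% CO2, then exposed to library compounds with dopamine controls for 90 minutes at 37 degrees C before luminescent detection.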
TRPML1 ag: qHTS for Agonists of the Human Mucolipin Transient Receptor Potential 1 (TRPML1); Mucolipin-1 (Homo sapiens), Q9GZU1; TRPML1-expressing cells, Ca2+ dye fluorescence, FDSS; activation, % (no concentration beside the values); actives 0.12% (n = 410,000); AID 624414, 2012; in the data active = activation above about 50%; inconclusive = mostly about 30% to 49%
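Kinetic FDSS Ca2+ read in Tet-induced TRPML1-DL cells (ABD Ca8 dye plus quencher, 45-90 min RT loading): baseline, then compound, then 110 s agonist window; EC80 agonist 54-4 at 4uM final added afterwards for a 110 s antagonist window.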
Large screens that a line does not name were inactive. Rows were chosen to be rich in hits. Some 2.9% of all compounds tested hit in one or more screens of this group.

Cc1cccc(C)c1-n1nnnc1C(c1cc2ccccc2o1)N1CCN(C/C=C/c2ccccc2)CC1 (stereo not given)	D3 antag -74
COc1ccc(C(CNC(=O)c2ccc(C)c(S(=O)(=O)Nc3ccccc3OC)c2)N2CCCC2)cc1 (stereo not given)	D3 antag -93
CNC(=O)c1cc(-c2cccs2)on1	none (no result: D3 ag, TRPML1 blocker, D3 antag)
C/C(=N\NC(=O)C1CCCN(S(=O)(=O)c2ccccc2)C1)c1ccncc1 (stereo not given)	none
CCN(CC)CCSc1nnc2c3ccccc3n(CCc3ccccc3)c2n1	D3 antag -79
Cc1ccccc1NC(=O)CCSc1nnnn1-c1ccccc1	D3 ag 31
Cc1ccc2nc(-c3cccc(SC4CCCCC4)c3)c(NC3CCCCC3)n2c1	none
Cc1ccc(S(=O)(=O)N2CCN(c3nc(-n4ccnc4)nc4ccccc34)CC2)cc1	none (no result: D3 ag, TRPML1 blocker, D3 antag)
O=C(O)CCSc1nnnn1-c1ccccc1	none
O=C(NC1CCN(Cc2ccccc2)CC1)c1ccccc1	D3 antag -81
N#Cc1c(N2CCN(C(=O)c3ccco3)CC2)nc(-c2ccccc2)c2c1CCCC2	D3 ag 38
CCOC(=O)C1CCN(C/C=C/c2ccccc2[N+](=O)[O-])CC1	D3 antag -56
CC1CCc2c(nc3nc[nH]n3c2=O)C1 (stereo not given)	D3 antag -53
CCOc1ccc(CCN2C(=S)N([C@@H](Cc3ccccc3)CN3CCC[C@@H]3CN3C(=S)NC[C@@H]3Cc3ccc(O)cc3)C[C@@H]2CC(C)C)cc1	none
c1ccc(N2CCN(c3nc4ccccc4n4cnnc34)CC2)cc1	none
COc1ccc(Br)cc1CN1CCN(Cc2c[nH]c3ccccc23)CC1	D3 antag -90
O=C(Cn1nc(-c2ccccc2)ccc1=O)NCCCN1CCOCC1	none (no result: TRPML1 blocker, TRPML1 ag)
O=C(N/C(=C/c1ccc(Br)cc1)C(=O)N1CCCCC1)c1ccccc1F	D3 antag -57
CC(=O)Nc1ccc(CN(C)CC2CCCN(CCc3cccc(C(F)(F)F)c3)C2)cc1 (stereo not given)	none
OC[C@@H]1CN(CCN2CCOCC2)C[C@H](n2cnc3c(NC4CCCC4)ncnc32)O1	D3 antag -51
COc1ccc(S(=O)(=O)N2CCc3cc4c(cc3C2C)OCCCO4)cc1 (stereo not given)	TRPML1 blocker -51
CC(=O)NS(=O)(=O)c1ccc(NC(=S)NC(=O)c2ccco2)cc1	D3 antag -110
Cc1cc2nc(C(C)(C)C)c(Cc3ccccc3)n2c(C)c1Br	D3 antag -97.1
CCCCCCCC/C=C\CCCCCCCC(=O)OC[C@@H](O)[C@H]1OC[C@H](O)[C@H]1O	none (no result: TRPML1 blocker, D3 antag, TRPML1 ag)
COc1ccc(CN2CCN(Cc3cccc(Oc4ccccc4)c3)CC2)c(OC)c1OC	D3 antag -70
CCN1/C(=C/C=C/c2oc3ccc(-c4ccccc4)cc3[n+]2CC)Oc2ccc(-c3ccccc3)cc21	TRPML1 ag 80.1
CC(=O)c1ccc(NC(=O)C(C)Nc2ccc(Cl)cc2)cc1 (stereo not given)	D3 antag -56
CCCCN1C(=O)/C(=C/C=C2\Oc3ccccc3N2CC)SC1=S	TRPML1 ag inconclusive
CCCC(=O)N1CCC1(C)C(=O)NS(=O)(=O)c1cccc(Cl)c1 (stereo not given)	none (no result: TRPML1 blocker)
COc1ccc(NC(=O)Nc2cccs2)cc1Cl	D3 antag -63
C=CCc1cc(Cl)ccc1OCCOCCNC(C)CC (stereo not given)	D3 antag inconclusive
CC(C)(C)OC(=O)NCCCC[C@H](NC(=O)c1[nH]cnc1C(=O)Nc1ccc(CNC(=O)OC(C)(C)C)cc1)C(=O)OC(C)(C)C	none
Cc1ccc(C)c(Cc2c(C)nc3c(C(=O)N4CCOCC4)cnn3c2C)c1	D3 ag 31.3
COc1ccc(C2NC(=S)N3C(c4ccc(OC)c(OC)c4)NC(=S)N23)cc1OC (stereo not given)	none (no result: TRPML1 blocker, D3 antag, TRPML1 ag)
COc1ccc(-c2cc(C(F)(F)F)nc(SCC(=O)NCC(C)C)n2)cc1OC	none (no result: D3 antag)
Cn1c(=O)c2c(-c3ccccc3)n(-c3cc([N+](=O)[O-])ccc3O)cc2n(C)c1=O	D3 antag -51
CCC(C#CCN1CCCCC1)(CC)OCCC#N	D3 antag -56
CCCN(CC)C(CC)C(=O)Nc1c(C)cccc1C (stereo not given)	none (no result: TRPML1 blocker, D3 antag, TRPML1 ag)
Cc1ccnc2ccc(N)cc12	none (no result: D3 ag, TRPML1 blocker, D3 antag)
CS(=O)(=O)c1ccc(C(=O)OCc2nnc(-c3ccc(Cl)cc3)o2)cc1[N+](=O)[O-]	D3 antag -55
CN1CCN2c3ncccc3Cc3ccccc3[C@@H]2C1	none
